Vif imaging: HIV Vif self-association inhibitors, primary screen, imaging, HEK293T, single point; hit rate 0.35% among 340,000; inhibition, % at 7.49 µM; AID 602346, 2012; HEK293T cells, Vif self-association by quenched fluorescence, 24 h; in the data active = inhibition above about 50%, passing the limit was not always enough; inconclusive = no clear call, values can overlap the other calls; inactive = below about 31%
NadD block: inhibitors of S. aureus NadD, primary screen, biochemical, colorimetric, uHTS; Nicotinate-nucleotide adenylyltransferase NadD (Staphylococcus aureus N315); purified NadD enzyme, colorimetric absorbance read-out; inhibition, % at 20 µM; hit rate 0.78% among 360,000; AID 602399, 2012; in the data active = inhibition above about 26%
SKN-1 block: suppressors of acrylamide-induced Pgst-4::GFP reporter in worms, primary screen, SKN-1 inhibitor project, whole organism, uHTS, GFP/RFP fluorescence ratio, strain VP596. C. elegans VP596 Pgst-4::GFP/RFP ratio, 24 h. inhibition, % at 21.8 µM. hit rate 0.49% among 360,000;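 active = interference check ratio from 0.5 to 1.5 plus GFP to RFP signal ratio inhibition reaching or exceeding a fixed threshold, cut at about 30% in these data, passing the limit was not always enough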
SMARCA2 act: SMARCA2 (BRM) function activators, primary screen, cell-based, luminescence, high throughput. hit rate 1% among 370,000. MG213 cells, MMTV-luciferase reporter, dexamethasone, overnight. activation, % at 9.1 µM. AID 652017, 2013; in the data active = activation above about 7.8%;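 also: 0% = vehicle wells and 100% = reference activator wells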
esBAF inh: Bmi1 luciferase reporter increase in mESCs, primary screen, esBAF inhibitor project, mouse ES cells, Bmi1 luciferase knock-in, single point; 24 h; 100% = twice the neutral-well signal; reporter increase, % at 12.5 µM; hit rate 2% among 350,000; AID 602393, 2012; in the data active = activation above about 40%; inconclusive = no clear call, values can overlap the other calls;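 also: 0% = median of the plate's neutral control wells and 100% = double that signal; a rise in the Bmi1 reporter signal indicates esBAF inhibition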
GRIN3A LBD mod: binders of NR3A ligand-binding domain, primary screen, biophysical, differential scanning fluorimetry, uHTS; NR3A LBD differential scanning fluorimetry, Tm shift; 0% = protein alone, 100% = glycine-bound protein; Tm shift relative to glycine control, % at 25 µM; hit rate 2.5% among 340,000; AID 1259313, 2017;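 active = melting temperature shift of at least 10% of the positive control shift, at one fixed dose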
SMARCA2 conf: SMARCA2 (BRM) function activators, confirmation, cell-based, luminescence, triplicate; shares compounds with SMARCA2 act; MG213 cells, MMTV-luciferase with dexamethasone, overnight; MG213 cells expressing E1A, Rb sequestered; DMSO wells 0%, reference activator 100%; activation, % at 9.1 µM; hit rate 30% among 3,500; AID 652260, 2013;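 active = activation above its plate's cutoff, the mean activation of tested wells plus 3 SD, cut at about 7.9% in these data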
GAL4-VP16 Luc: GAL4-VP16 luciferase reporter activation, counter-screen for SMARCA2 (BRM) activator project, cell-based, pG5luc, luminescence, high throughput. HEK293 GAL4-VP16 pG5luc reporter; scaled: DMSO wells 0%, SAHA wells 100%. activation, % at 9.1 µM. hit rate 41% among 3,500. AID 686939, 2013. shares compounds with SMARCA2 act;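 active = activation above the solvent-only control well mean plus 3 SD, averaged across control plates, cut at about 5.2% in these data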
An asterisk follows results filed as active; ? = inconclusive; . = no result given; ! = not confirmed by another sample. Compounds with a hit are over-represented: about 5.2% of the library has one in this group of screens.

SMILES | Vif imaging | NadD block | SKN-1 block | SMARCA2 act | esBAF inh | GRIN3A LBD mod | SMARCA2 conf | GAL4-VP16 Luc
COc1ccc(Br)cc1Cn1nnc(C(=O)Nc2ccc3c(c2)OCCO3)c1N | -8 | -8 | 1 | 2 | 13 | -5 | . | .
CC(C)C(=O)Nc1ccc2nn(-c3ccccc3)nc2c1 | 2 | -10 | -3 | 9.4* | 9 | 0 | 6 | 20*
C[C@@H]1CN([C@H](C)CO)C(=O)c2cccc(NC(=O)C3CCOCC3)c2O[C@H]1CN(C)C(=O)NC1CCCCC1 | . | . | . | . | 5 | . | . | .
C[C@H](CO)N1C[C@H](C)[C@@H](CN(C)CC2CC2)Oc2ccc(NS(=O)(=O)c3cccs3)cc2CC1=O | . | . | . | . | 1 | . | . | .
O=C(N/N=C/c1ccc([N+](=O)[O-])o1)c1ccc2c(c1)OCO2 | -3 | -1 | 8 | -8 | . | -1 | . | .
C=CCn1c(-c2ccccc2)cc(SC)c(C#N)c1=O | -3 | -4 | 0 | -3 | -15 | -5 | . | .
O=C(NCc1ccc(F)cc1)[C@@H]1[C@@H](CO)[C@@H]2Cn3c(cccc3=O)[C@@H]2N1CCC(F)(F)F | . | . | . | . | 3 | . | . | .
COc1ccc(C2=NOC(C(=O)Nc3cc(Br)ccc3O)C2)cc1OC (centres undefined) | 2 | 5 | -10 | 8.6* | -5 | 1 | 0 | -1
C(=N\N(Cc1ccccc1)c1ccccc1)/c1cccnc1 | -2 | 5 | 4 | -2 | . | -17 | . | .
C[C@H]1CN([C@@H](C)CO)C(=O)Cc2cc(NS(=O)(=O)c3ccccc3)ccc2O[C@H]1CN(C)S(C)(=O)=O | . | . | . | . | 0 | . | . | .
COc1cccc(C(=O)NCC(=O)N/N=C/c2ccc3c(c2)OCO3)c1 | -10 | 1 | -3 | 8.0* | 8 | -2 | 2 | 0
COc1cc(/C=N/n2c(COc3ccccc3)n[nH]c2=S)cc(Br)c1O | -9 | 4 | -16 | -3 | -8 | -2 | . | .
O=C(Nc1cccc(Cl)c1)c1csc([C@@H]2C[C@H](O)[C@@H](CO)O2)n1 | -3 | -6 | 1 | 0 | 20 | . | . | .
CCCc1cnc(N2CCN(C(=S)NC)CC2)nc1 | -10 | 2 | -1 | 8.4* | 37 | -2 | 7 | 7.7*
CC(=O)c1cccc(NC(=O)c2cccc(NC(=O)c3ccco3)c2)c1 | -6 | 1 | 11 | -4 | 4 | -7 | . | .
C[C@H](CO)N1C[C@H](C)[C@@H](CN(C)Cc2ccncc2)Oc2ccc(NC(=O)CCN3CCOCC3)cc2CC1=O | . | . | . | . | 3 | . | . | .
O=C(CSc1ccccc1F)Nc1ccc2c(c1)OCO2 | 1 | -3 | 13 | 11* | 30 | -14 | 6 | 5.7*
O=C(Nc1nc2ccsc2c(=O)s1)c1ccc(Cl)cc1 | -10 | 6 | 12 | 14* | . | 0 | 10* | 9.1*
O=C(O/N=C1\CCCc2ccccc21)c1ccc(F)cc1 | -5 | -5 | -8 | 9.7* | -1 | 1 | 5 | -1
COc1ccc(C2CC(=O)N(C)c3ccccc3S2)cc1OC (centres undefined) | -8 | 7 | 8 | 10* | 28 | -4 | 12* | 9.6*
O=C(N/N=C/c1ccccn1)c1cccc([N+](=O)[O-])c1 | 0 | -2 | 0 | 11* | . | -1 | 2 | 4
O=C(Cn1c2ccccc2c(=O)c2ccccc21)N/N=C/c1ccc(N2CCCC2)c([N+](=O)[O-])c1 | 6 | 27 | -11 | -2 | . | 4 | . | .
Cc1ccc(C(=O)N/N=C2\CCc3ccccc32)c(C)c1 | 3 | 1 | 8 | 8.5* | . | -7 | 7 | 11*
COc1cccc(-c2cc(NC=O)c3ncc(-c4ccc(OC)c(OC)c4)n3c2)c1 | . | -4 | 0 | 12* | -21 | . | 11* | 5
CC(C)(C)SCCNC(=O)/C=C/c1ccccc1 | -1 | 7 | 10 | 8.1* | . | -1 | 6 | 5
SMILES | Vif imaging | NadD block | SKN-1 block | SMARCA2 act | esBAF inh | GRIN3A LBD mod | SMARCA2 conf | GAL4-VP16 Luc
COc1ccc2[nH]c(C)c(CCN3C(=O)C4CC=CCC4C3=O)c2c1 (centres undefined) | 0 | -1 | -7 | 9.1* | -1 | 0 | -4 | -2
O=C(O)c1ccc(N/N=C/c2cc3ccccc3nc2Cl)cc1 | -3 | -8 | -1 | 13* | . | 3 | 8 | 12*
CN1C(=O)C(C)(C)c2cc(S(=O)(=O)N3CCCC(C(=O)NCc4ccccc4Cl)C3)ccc21 (centres undefined) | -8 | 5 | 2 | 10* | -25 | -2 | -3 | 4
CO[C@@H]1CN(C)C(=O)c2cc(NC(=O)Nc3ccccc3Cl)ccc2OC[C@H](C)NC[C@H]1C | . | . | . | . | 2 | . | . | .
CCOc1ccc2nc(C)cc(Nc3cccc([N+](=O)[O-])c3)c2c1 | -4 | -4 | -3 | 14* | . | 1 | 32* | 3
COc1ccc(NC(=O)N(C)C[C@H]2Oc3c(NC(=O)c4cnccn4)cccc3C(=O)N([C@@H](C)CO)C[C@H]2C)cc1 | . | . | . | . | -5 | . | . | .
COc1ccc(NC(=O)N(C)C[C@@H]2Oc3c(NS(=O)(=O)c4ccc(Cl)cc4)cccc3C(=O)N([C@@H](C)CO)C[C@@H]2C)cc1 | . | . | . | . | 4 | . | . | .
CC1(C)CC(=O)C(N=Nc2ccc(Br)cc2)=C(O)C1 | 0 | -6 | 25 | 8.3* | . | -1 | 11* | 4
Cc1ccc2nc3c(cc(C(=O)NCC4CCCO4)c(=N)n3C3CCCC3)c(=O)n2c1 (centres undefined) | 19 | 3 | 5 | 8.8* | 4 | -2 | -1 | 1
C[C@H](CO)N1C[C@H](C)[C@H](CN(C)C(=O)Nc2ccc(C(F)(F)F)cc2)Oc2c(NC(=O)c3nc4ccccc4s3)cccc2C1=O | . | . | . | . | 7 | . | . | .
COc1cccc(C2C(C(=O)OC(C)C)=C(C)Nc3ncnn32)c1 (centres undefined) | 3 | 3 | -6 | 8.2* | -6 | 0 | 1 | 1
O=c1[nH]c(SCCOc2ccccc2F)nc2ccccc12 | -6 | -14 | 1 | -1 | . | -6 | . | .
CC1(C)CC(NC(=O)c2cc(Cl)ccc2Cl)CC(C)(C)N1 | 1 | -5 | 15 | 10* | -8 | 0 | -3 | 0
Cc1ccc(NC(=O)CCC(=O)c2cccs2)c(O)c1 | -24 | -5 | -10 | 10* | . | -1 | 7 | 3
COc1ccc(COCC(O)CN2CCc3ccccc3C2)cc1OC (centres undefined) | 4 | -7 | -1 | 8.8* | -8 | 2 | -2 | 3
